In PubChem BioAssay AID588453 (National Center for Advancing Translational Sciences (NCATS), 2011):
Where “and” joins values, the source holds several entries; their conditions need not be identical. Equal values may be shown once. About 4,000 (1%) of roughly 390,000 compounds were called active. Roughly 4% stayed inconclusive and do not appear here. Shown is part of a subset that was picked to be rich in actives. Unmarked numbers belong to inactive results. Calls come from the whole dose curve; as a rule, active = well fitted inhibition curve with a large enough effect; inconclusive = small, poorly fitted or top-dose-only effect; inactive = no such curve, though single readings can be large or run the other way.

What follows are compounds tested against Thioredoxin reductase 1, cytoplasmic (Rattus norvegicus) (UniProt O89049) (assay: qHTS Assay for Inhibitors of Mammalian Selenoprotein Thioredoxin Reductase 1 (TrxR1): qHTS). Settings: recombinant rTrxR1, NADPH fluorescence consumption, selenite substrate; series mostly up to 114 µM; activity change, negative = inhibition: at the top concentration.
Sequence of Thioredoxin reductase 1, cytoplasmic (Rattus norvegicus) (O89049 whole entry, looked up): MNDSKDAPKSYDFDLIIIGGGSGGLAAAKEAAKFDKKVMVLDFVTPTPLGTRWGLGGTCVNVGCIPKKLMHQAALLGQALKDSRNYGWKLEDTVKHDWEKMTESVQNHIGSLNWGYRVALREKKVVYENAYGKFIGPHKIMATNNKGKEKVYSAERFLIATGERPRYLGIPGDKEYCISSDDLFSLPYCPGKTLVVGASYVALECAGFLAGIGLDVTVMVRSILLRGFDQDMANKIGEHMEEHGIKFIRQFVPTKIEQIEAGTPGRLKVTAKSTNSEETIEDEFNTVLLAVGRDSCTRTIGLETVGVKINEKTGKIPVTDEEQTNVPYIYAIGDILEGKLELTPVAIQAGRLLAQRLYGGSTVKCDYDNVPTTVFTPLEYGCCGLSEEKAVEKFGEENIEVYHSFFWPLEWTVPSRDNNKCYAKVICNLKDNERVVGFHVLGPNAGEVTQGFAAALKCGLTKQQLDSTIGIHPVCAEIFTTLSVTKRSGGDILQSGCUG
Description: The selenoprotein thioredoxin reductase (TrxR; EC 1.8.1.9) is a FAD containing homodimeric pyridine nucleotide-disulfide oxidoreductase with many cellular roles. Together with NADPH and its prime substrate thioredoxin (Trx), the enzyme forms the core of the Trx system. The mammalian Trx system exerts a wide spectrum of functions including redox regulation, antioxidant defense, regulation of transcription factors as well as support of cell growth and replication. Many of these functions involve the reduction of Trx, which may subsequently reduce a number of different substrates including ribonucleotide reductase, peroxiredoxins or NFkB. Mammalian TrxR itself also has a broad substrate specificity, reducing both protein and non-protein substrates, including low molecular weight compounds such as dehydroascorbate, lipoic acid, ubiquinone, and juglone. In addition, several drugs in clinical use for anticancer treatment are indeed known to target TrxR1.
This BioAssay is a validation of an NADPH fluorescence-based, dual-purpose qHTS rTrxR1 assay designed to find potential inhibitors and substrates of rTrxR1. For this particular BioAssay, actives are potential inhibitors. See related BioAssay for substrate data deposition.
NIH Molecular Libraries Probe Production Network [MLPCN]
NIH Chemical Genomics Center [NCGC]
Assay Provider: Elias Arner, Karolinska Institute
Assay protocol: 2 uL of reagents (buffer in column 4 as negative control and 90 nM rTrxR1 in columns 1-3 and 5-48) were dispensed into Greiner black solid-bottom 1,536-well assay plates, followed by 1 uL of NADPH (400 uM final concentration) to each well. The plates were centrifuged at 1000 rpm for 15 seconds and subsequently incubated for 5 min at room temperature (~22 deg C) to allow for rTrxR1 reduction. Compounds (23 nL) were then transferred via Kalypsys pin tool equipped with 1536-pin array (10 nL slotted pins, V&P Scientific, San Diego, CA). In addition, a duplicate 2-fold serial dilution of the control compounds auranofin, a known gold-based TrxR1 inhibitor, and juglone (5-hydroxy-1,4-naphthoquinone), a natural TrxR1 substrate, were pin-transferred to columns 2 and 3, respectively. After incubation for 15 min at room temperature (~22 deg C), 1 uL of selenite (400 uM final concentration) were dispensed to each well. The plate was immediately transferred to a ViewLux high-throughput CCD imager (PerkinElmer), wherein kinetic measurements of NADPH fluorescence (Ex 340 nm, Em 450 nm) were acquired (8 minute kinetic read, see Table 1). Read 1 was utilized to assess the capacity of a compound to serve as an rTrxR1 substrate, i.e. a decrease in NADPH fluorescence compared to the no-compound background is an indication of a substrate behavior for that particular compound. For inhibitory activity of a compound, delta values, computed as the difference in fluorescence intensity between the first and last reads of an 8-minute time kinetic window, were used. All reagents were diluted in an assay buffer consisting of 50 mM Tris-HCl, pH 7.5, 2 mM EDTA, and 0.01% Tween-20.
Throughout the screen, reagent bottle and all liquid lines were made light-tight to minimize reagent degradation. All screening operations were performed on a fully integrated robotic system (Kalypsys, San Diego, CA) containing one RX-130 and two RX-90 anthropomorphic robotic arms (Staubli, Duncan, SC). Library plates were screened starting from the lowest and proceeding to the highest concentration, and a 'double-pinning' step of the highest concentration was required to access higher concentrations of compounds. Vehicle-only plates, with DMSO being pin-transferred to the columns 5-48, were inserted uniformly at the beginning and the end of each library in order to monitor and record any shifts in the background, which can be affected by reagent dispensers or loss in enzyme activity over time. […]
% is set by controls: 0 for no effect and ±100 for the full control effect; potency is the fitted concentration of half-maximal effect.
Note: nearly all actives have a fitted effect of over 65% in size.

SMILES | Potency | activity change, negative = inhibition
COc1ccc(-c2nc(CS(=O)CC(=O)N3CCC4(CC3)OCCO4)c(C)o2)cc1 (centres undefined) | 7.08 µM (active) | –
O=C(Cn1c(=O)n(CC2CS2)c2ccccc21)N1CCCCC1 (centres undefined) | – | 10.1% [at 57.1 µM]
CCCCCCN=C(CC)c1c(O)n(CCCC)c(=O)[nH]c1=O | – | 4.26% [at 57.1 µM]
CC(=O)Cc1ccc(OC(C)C)cc1 | – | -10.4% [at 57.1 µM]
O=c1c2ccccc2nc(/C=C/c2ccc(F)cc2)n1-c1ccccc1O | – | 9.77% [at 57.1 µM]
CCOc1ccc(CN(CCCl)CCCl)cc1C(=O)OC | 15.8 µM (active) | –
CCOc1ccc(-c2cc(C)n3nc(C(=O)Nc4ccc(C)c(C)c4)cc3n2)cc1 | – | 47.3%
CCCCN1C2CCC1CC(OC(c1ccc(F)cc1)c1ccc(F)cc1)C2 (centres undefined) | – | 3.2%
CCC1(C)CC(=O)NC1=O (centres undefined) | inactive | –
O=C(O)C1CSC(c2cccnc2)N1 (centres undefined) | – | 23.3% [at 57.1 µM]
CCOc1ccc(C2SCC(=O)Nc3c2c(C)nn3C2CCOC(C)(C)C2)cc1 (centres undefined) | – | -18%
CO[C@H]1[C@@H](O)[C@@H](C)O[C@H](O[C@H]2[C@H](Oc3cccc4c(O)c5c(=O)oc6ccc(C)c7c(=O)oc(c34)c5c67)O[C@H](C)[C@H](O)[C@@H]2O)[C@@H]1O | – | 3.86%
Cc1ccccc1NC(=O)COC(=O)c1cc(C)n(C2CC2)c1C | – | -13.9%
COc1ccc2[nH]c3c(c2c1)CCN[C@H]3C | – | -25.8%
CCNc1nc2[nH]c(=O)c3c(c2s1)OC(N)=C(C#N)C3c1cccs1 (centres undefined) | – | -8.85%
CC(=O)c1ccc(OC(NC(=O)Cc2ccccc2)C(Cl)(Cl)Cl)cc1 (centres undefined) | 10 µM (active) | –
C=CCN1C(=O)NC(=O)/C(=C/c2ccc(OCC(=O)Nc3ccc(C)cc3)cc2)C1=O | 20 µM (active) | –
CC[C@H]1CC2CN3CCc4c([nH]c5ccccc45)C(C(=O)OC)(C2)C13 (some centres undefined) | – | 12.3%
Cc1ccc(-n2c(C)cc(/C=C3\C(=O)NC(=O)N(C)C3=O)c2C)cc1C | – | -0.889%
N#Cc1c(Cl)c(Cl)c(Cl)c(C#N)c1Cl | 0.282 µM (active) | –
c1cncc(CNCCc2c[nH]c3ccccc23)c1 | – | 13%
Cc1cc(C=C2C(=O)NC(=O)NC2=O)c(C)n1-c1ccncc1 | – | -45.2%
O=C1NC(=O)C(Cc2ccccc2)C(=O)N1 | – | -9.71% [at 2.29 µM]
O=P1(Oc2ccccc2)CC(O)C(O)C(COCc2ccccc2)O1 (centres undefined) | – | 14.5%
O=[N+]([O-])c1ccc(Cl)c(Cl)c1 | – | 6.58%
CC(C)c1c(CN(C)C(C)Cc2ccccc2)n(C)n(-c2ccccc2)c1=O (centres undefined) | – | -6.1%
CC(C)(C)c1ccc(CN2C(=O)CN=C(c3ccccc3)c3ccccc32)cc1 | – | 1.72%

SMILES | Potency | activity change, negative = inhibition
OCC#CC[N+]1(CC#Cc2ccccc2)CCCC1 | – | -2.45%
CC1CCC(N(C)C2CCN(C)CC2)CC1 (centres undefined) | – | -4.72%
ClCCN(CCCl)c1ccc(C=Nc2ccc(/C=C/c3ccnc4ccccc34)cc2)cc1 | – | -2.65%
Cc1ccc(Cn2c(C)c3cnn(CC(=O)N4CCC5(CC4)OCCO5)c(=O)c3c2C)cc1 | – | -10.4%
Cc1cccc(Cn2cccc(C(=O)Nc3ccc4c(c3)OCCO4)c2=O)c1 | – | 8.05% [at 57.1 µM]
CCC(=NCc1ccco1)c1c(O)n(Cc2ccccc2)c(=O)[nH]c1=O | 14.1 µM (active) | –
CCC(C)n1c(O)c(/C=N/Nc2nc3c(c(=O)n(C)c(=O)n3C)n2C)c(=O)[nH]c1=S (centres undefined) | – | 12% [at 11.4 µM]
CC(=O)Nc1ccc(C(=O)C(Cc2ccccc2)N(C)C)cc1 (centres undefined) | – | -9.89%
COC(=O)C1=C(c2cc3ccccc3s2)C[C@@H]2CC[C@H]1N2C(=O)NCCO | – | 2.91% [at 57.1 µM]
C=CCN(CC=C)C(=O)Nc1ccc(OCC)cc1 | – | 11.4% [at 57.1 µM]
O=C(COC(=O)Cc1ccccc1)Nc1ccc(F)cc1 | – | 18.2%
Cn1cc(/C=C/c2nc3ccccc3c(=O)n2-c2ccccc2)c2ccccc21 | – | -11.5%
O=C(O)/C=C/c1ccc2c(c1)OCO2 | – | 3.16%
COc1ccc(NC(=O)N2CCC3(CC2)OCCO3)c(OC)c1 | – | 11.5%
Cc1ccc2c(c1)=C/C(=C\c1c(O)[nH]c(=O)[nH]c1=O)C(=O)N=2 | 10 µM (active) | –
O=C1CC(=O)N(Cc2ccccc2)C(=O)N1CCCCCCN1C(=O)CC(=O)N(Cc2ccccc2)C1=O | 2.82 µM (active) | –
COC(=O)C1=C(c2ccc(F)cc2OCc2ccccc2)C[C@@H]2CC[C@H]1N2C(=O)NCc1ccc(Cl)cc1 | – | 18.9%
CCCCn1c(O)c(C(CC)=NCc2ccco2)c(=O)[nH]c1=O | – | -10.3%
COC(=O)C1=C(c2ccc(C(C)=O)cc2)C[C@@H]2CC[C@H]1N2C(=O)NCCNC(C)=O | – | 17.4% [at 57.1 µM]
COc1cc([C@@H]2c3cc4c(cc3[C@H](OC(C)=O)[C@H]3COC(=O)[C@H]23)OCO4)cc(OC)c1OC | – | -1.87%
CC(=O)NBr | inactive | –
COCCNC(=O)CN1C2CCC1CC(O)(c1cccnc1)C2 (centres undefined) | – | 8.33% [at 57.1 µM]
CC(=O)c1c(O)c(C)c(O)c(Cc2c(O)c3c(c(C(=O)/C=C/c4ccccc4)c2O)OC(C)(C)C=C3)c1O | 28.2 µM (active) and 11.2 µM (active) | –
COc1ccccc1N=Nc1c(O)[nH]c(=S)[nH]c1=O | – | -6.81% [at 57.1 µM]
CC[C@H]1CN2CCc3cc(OC)c(OC)cc3[C@@H]2C[C@@H]1C[C@H]1NCCc2cc(OC)c(OC)cc21 | inactive | –
CN(C)CC1Oc2ccccc2OC1(O)c1ccccc1 (centres undefined) | 0.398 µM (active) | –
COc1ccc(OC)c(NC(=O)Cn2c(=O)oc3ccccc32)c1 | – | 25.1%

SMILES | Potency | activity change, negative = inhibition
COc1ccc(NC(=O)c2cn(CCC#N)nc2-c2ccc([N+](=O)[O-])cc2)cc1 | – | 13.3% [at 57.1 µM]
CCC(=O)c1ccc(OCC(=O)N2CCN(CC(=O)Nc3ccc(C)cc3)CC2)cc1 | – | 8.72%
CCN1C(=O)C(=Cc2c(C)n(CC(=O)NCC3CCCO3)c3ccccc23)C(=O)N(CC)C1=S (centres undefined) | 11.2 µM (active) | –
O=C1N=c2ccccc2=C/C1=C\c1c(O)[nH]c(=S)[nH]c1=O | 17.8 µM (active) | –
c1ccc(CCNC2CCCCCC2)cc1 | – | 8.58%
COc1ccc(-n2c(-c3ccccc3)nc3ccccc3c2=O)cc1 | – | 11.3%
CC1=CC(=Cc2sc3ccccc3[n+]2C)C=C(C)O1 | – | -17.2%
O=C(CN1CCCC1=O)NCCc1ccccc1 | – | 14.9%
CN(C)CCCN=Cc1c(O)n(Cc2ccco2)c(=O)[nH]c1=O | – | 40% [at 57.1 µM]
CCOP(=O)(OCC)C(NC(=O)c1ccc(OC)cc1)C(Cl)(Cl)Cl (centres undefined) | – | 16.1%
CCOC(=O)c1ncn2c1[C@@H]1CCCN1C(=O)c1cc(OC)ccc1-2 | inactive | –
COC1=C[C@@H]2[C@@H]3Cc4ccc(OC)c(O)c4[C@]2(CCN3C)CC1=O | – | -6.63%
C=CCN1CCC23c4c5ccc(O)c4O[C@H]2C(=O)CC[C@@]3(O)C1C5 (some centres undefined) | inactive | –
O=C1NC(=O)N(c2ccccc2)C(=O)/C1=C/c1ccc([N+](=O)[O-])s1 | 22.4 µM (active) | –
O=c1c2ccccc2nc(/C=C/c2ccco2)n1-c1ccccc1O | 15.8 µM (active) | –
CCN(CC)CCOC(=O)c1cc2cc(COC)ccc2o1 | – | 14.1% [at 57.1 µM]
C[N+]1(C)CCOC(O)(c2ccc(-c3ccc(C4(O)C[N+](C)(C)CCO4)cc3)cc2)C1 (centres undefined) | inactive | –
Cc1ncsc1CCCl | – | -10.7% [at 57.1 µM]
COCc1cc(OC(=O)N(C)C)nc(-c2ccc(C)c(Cl)c2)n1 | – | -11.1%
COc1ccc(S(=O)(=O)NCc2ccc(C(=O)N3CCC4(CC3)OCCO4)cc2)cc1 | – | -0.636%
C[C@@H]1C[C@@H]2O[C@H]2/C=C\C=C\C(=O)Cc2c(Cl)c(O)cc(O)c2C(=O)O1 | 12.6 µM (active) | –
COc1cc(Cl)ccc1Nc1ncc(C(=O)N2CCN(c3ccccc3OC)CC2)c2ccccc12 | – | 107%
O=C(O)C1C2CCC(O2)C1C(=O)O (centres undefined) | – | -1.83%
Cc1ccnc(-n2c(C)cc(/C=C3\C(=O)NC(=S)N(C)C3=O)c2C)c1 | 35.5 µM (active) | –
O=c1[nH]c(O)c(C=Nc2cc(F)cc(F)c2)c(=O)[nH]1 | – | 5.27%
